Test results as given in PubChem BioAssay AID686978 (National Center for Advancing Translational Sciences (NCATS), 2013).
About 64,000 (15%) of roughly 420,000 compounds were called active. Roughly 27% stayed inconclusive and do not appear here. Calls follow the shape of the dose curve; as a rule, active = well fitted inhibition curve with a large enough effect; inconclusive = small, poorly fitted or top-dose-only effect; inactive = flat fitted curve, though single readings scatter. These entries were drawn from the full list. Entries that show only a call come without a potency.
Potency is read from the fitted curve at half-maximal effect.

Experiment: qHTS for Inhibitors of human tyrosyl-DNA phosphodiesterase 1 (TDP1): qHTS in cells in absence of CPT; also: nearly all actives have a fitted effect of over 55% in size
Conditions: DT40 Tdp1-/- hTDP1 cells, no CPT, ATP luminescence, 48 h; activity change, negative = growth inhibition: at 46.2 µM (top of the series)
Outline: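 Stably hTDP1-transfected Tdp1-null chicken DT40 cells were treated with library compounds minus camptothecin and grown for at least 48 hr at 37 °C, after which cellular ATP was quantified by luminescence.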
In the case of CC(C)c1ccc(NC(=O)Cn2nnc(C(=O)NCCc3ccccc3)c2N)cc1, the Potency is reported as “inactive”.
In the case of Brc1ccccc1C1Nc2cccc3cccc(c23)N1, the Potency is reported as “inactive”.
In the case of O=C(NCCc1ccccc1)c1ccc(NC2=NC3CS(=O)(=O)CC3S2)cc1 (centres undefined), the Potency is reported as “inactive”.
For CSCCC(NC(=O)c1ccc(Cl)cc1Cl)C(=O)NNC(=O)c1csc(N2CCOCC2)n1 (centres undefined), the Potency was “inactive”.
In the case of COc1ccc(C2(Nc3cccc(F)c3)C(=O)c3ccccc3C2=O)cc1, the Potency is reported as “inactive”.
With O=C(NCCN1CCOCC1)c1ccc2c(c1)ncn2C1CCCC1 the Potency was “inactive”.
For c1ccc2c(c1)nnn2-c1ccncc1, the Potency was 5.17 µM (active).
For CCC(=O)Nc1ccc2nc(SCC(=O)N3CCc4ccccc43)sc2c1, the Potency was 10.3 µM (active).
In the case of COc1ccc(C2CC(=O)Nc3c2c(=O)nc2c(C)cccn32)cc1OC (centres undefined), the Potency is reported as “inactive”.
With CC1CC1C(=O)OCC(=O)c1c(N)n(C)c(=O)n(C)c1=O (centres undefined) the Potency was “inactive”.
For CC(OC(=O)CNS(=O)(=O)/C=C/c1ccccc1)C(=O)Nc1ccc(S(=O)(=O)N2CCCC2)cc1 (centres undefined), the Potency was “inactive”.
In the case of O=C(Nc1nncs1)c1ccccc1NS(=O)(=O)c1cccs1, the Potency is reported as “inactive”.
With Cc1cccc(-c2noc(CCC(=O)NC3CCCC3)n2)c1 the Potency was “inactive”.
For COC(=O)c1ccc(NC(=O)c2cc3c(CO)cnc(C)c3oc2=Nc2cccc(C(N)=O)c2)cc1, the Potency was “inactive”.
In the case of CCOC(=O)C1CCN(C(=O)Cc2c(C(=O)O)[nH]c3ccccc23)CC1, the Potency is reported as “inactive”.
For c1ccc2c(c1)OCC(CNc1ncnc3nc[nH]c13)O2 (centres undefined), the Potency was 13 µM (active).
In the case of Cc1ccc(N2C(=O)CC(NCc3ccc4c(c3)OCO4)C2=O)cc1Cl (centres undefined), the Potency is reported as “inactive”.
With COCCCNC(=O)CCc1nc2cccnc2n1Cc1ccc(OC)cc1 the Potency was “inactive”.
With CC(CCCc1ccccc1)NC(=O)c1nn(-c2ccc(Cl)cc2)nc1CO (centres undefined) the Potency was 20.6 µM (active).
With CC(=O)C1=C(C)NC(=O)NC1c1ccc2c(c1)OCO2 (centres undefined) the Potency was “inactive”.
For COc1cccc(N2CCN(C3CC(=O)N(c4ccc(Cl)cc4)C3=O)CC2)c1 (centres undefined), the Potency was “inactive”.
With O=C1C(=O)N(CCN2CCOCC2)C(c2cccc(Cl)c2)/C1=C(/O)c1ccc2c(c1)OCO2 (centres undefined) the Potency was “inactive”.
For CCC(C(=O)NC1CCCC1)N(C(=O)c1snc(C(N)=O)c1N)c1ccc2c(c1)OCCO2 (centres undefined), the Potency was “inactive”.
In the case of COC(=O)C1=NNC2(c3ccc(C)cc3)C(=O)N(c3cccc(C)c3C)C(=O)C12 (centres undefined), the Potency is reported as “inactive”.
For COc1ccc(CS(=O)/C(Cl)=C(/Cl)C(=O)Nc2ccc(OC)nc2)cc1 (centres undefined), the Potency was 0.13 µM (active).
For COC(=O)c1cccc(N(CC(=O)NCC2CCCO2)C(=O)CCC(=O)Nc2cc(C)on2)c1 (centres undefined), the Potency was “inactive”.
For CC(Oc1ccccc1)C(=O)Nc1oc(-c2ccco2)c(-c2ccco2)c1C#N (centres undefined), the Potency was “inactive”.
With O=C(Nc1ccncc1)c1cc(-c2ccccn2)nc2ccc(Br)cc12 the Potency was “inactive”.
With COCCN(Cc1nc(-c2ccc(C(F)(F)F)cc2)no1)C(C)C the Potency was “inactive”.
For CN(C)c1ccc(CNC23CN4CN(CN(C4)C2)C3)cc1, the Potency was 18.4 µM (active).
In the case of Cc1ccc(C(=O)COC(=O)c2cccc(N3C(=O)c4c(C)nc5ccccc5c4C3=O)c2)cc1C, the Potency is reported as “inactive”.
With CCOc1ccc(NC(=O)c2ccc(CSc3nnnn3C)cc2)cc1 the Potency was “inactive”.
With CCC1(CC)NC(=O)N(Cc2nc3ccccc3s2)C1=O the Potency was “inactive”.
With O=C(CCC1CCCN(C(=O)c2ccc(F)c(F)c2)C1)N1CCN(c2ccccn2)CC1 (centres undefined) the Potency was 18.4 µM (active).
With CC(C)Cn1cnc2c1c(=O)n(CC(=O)NN)c(=O)n2Cc1ccccc1 the Potency was “inactive”.
With Cc1ccc(C(=O)c2c(NC(=O)c3ccccc3)sc(C)c2C)cc1 the Potency was 23.1 µM (active).
In the case of CSc1nc2nc3c(c(=O)n2[nH]1)CCC3, the Potency is reported as “inactive”.
For O=C(CCCCCn1c(=O)[nH]c2ccccc2c1=O)NCCc1c[nH]c2ccccc12, the Potency was “inactive”.
With CC(Sc1nncn1C)C(=O)Nc1cc(C(F)(F)F)ccc1N1CCOCC1 (centres undefined) the Potency was “inactive”.
With Cn1c(C(=O)NCCc2ccsc2)cc2c(=O)n(C)c3ccccc3c21 the Potency was 16.4 µM (active).
For CCOC(=O)c1ccc(NC(=O)C2CC(=O)Nc3nc4ccccc4n32)cc1 (centres undefined), the Potency was “inactive”.
With O=C(Cc1nn[nH]n1)NCCC1=CCCCC1 the Potency was “inactive”.
In the case of CN(C)c1ccc(/C=C/C=C/c2ccnc3ccccc23)cc1, the Potency is reported as 2 µM (active).
For Cc1ccc(NC(=O)CSCC(=O)N2CCOCC2)cc1, the Potency was “inactive”.
With CCCCC(=O)NCc1ccc(F)cc1 the Potency was “inactive”.
With CCOCCOC(=O)C1=C(C)NC(=O)NC1c1ccc2c(c1)OCO2 (centres undefined) the Potency was “inactive”.
In the case of COc1ccc(Cc2cc(-c3ccc(F)cc3)n[nH]c2=O)cc1, the Potency is reported as 13 µM (active).
In the case of COc1ccc(C)cc1S(=O)(=O)N(CC(=O)Nc1cccc([N+](=O)[O-])c1)c1ccc(C)cc1, the Potency is reported as 13 µM (active).
In the case of CCC(c1nnnn1C1CCCC1)N1CCN(C(=O)c2ccco2)CC1 (centres undefined), the Potency is reported as “inactive”.
In the case of CC(=O)N/C(=C/c1ccc(OC(F)F)cc1)C(=O)O, the Potency is reported as “inactive”.
For CCC(C)(C)NC(=O)CN(Cc1cccs1)C(=O)CNS(=O)(=O)c1ccc(F)cc1, the Potency was “inactive”.
With O=C(Oc1ccc2c(c1)CCC2)N1CCOCC1 the Potency was “inactive”.
In the case of CC1=CC(C)(C)Nc2ccc(OC(=O)CN3C(=O)C4CCCCC4C3=O)cc21 (centres undefined), the Potency is reported as 2.31 µM (active).
For CC1CCN(C(=O)COC(=O)CCC(=O)c2cccs2)CC1, the Potency was “inactive”.
For O=C(CN(c1cccc(Cl)c1)S(=O)(=O)c1ccccc1)NN=C1CCCC1, the Potency was “inactive”.
For COc1cc(NC(=S)NCc2ccc(S(N)(=O)=O)cc2)cc(OC)c1, the Potency was “inactive”.
For NC(=O)C1CCN(C(=O)c2cc(S(=O)(=O)N3CCN(c4ccccc4)CC3)ccc2Cl)CC1, the Potency was 6.51 µM (active).
With O=C(NCCCNCc1ccccc1)c1ccc(/C=N/O)nc1 the Potency was “inactive”.
In the case of COc1ccc(S(=O)(=O)N2CCCC(C(=O)NCCCn3ccnc3)C2)cc1OC (centres undefined), the Potency is reported as “inactive”.
With COC(=O)c1oc2ccc(Br)cc2c1NC(C)=O the Potency was “inactive”.
With COc1ccc(CC(=O)Nc2ccc3c(c2)CCC3)cc1S(=O)(=O)N1CCOCC1 the Potency was “inactive”.
With Cc1ccc(F)cc1NC(=O)c1ccc2c(c1)OCO2 the Potency was “inactive”.
For CCn1c(SCC(=O)NC2CC2)nnc1-c1ccccn1, the Potency was “inactive”.
In the case of Cn1c(=NC(=O)c2ccc3c(c2)OCCO3)sc2cc(S(C)(=O)=O)ccc21, the Potency is reported as “inactive”.
For COc1ccc(NC(=O)CSc2nncc(=O)n2N)cc1OC, the Potency was “inactive”.
In the case of Cc1cnc(CN(C)C(=O)CC2C(=O)NCCN2Cc2cccc(F)c2F)[nH]1 (centres undefined), the Potency is reported as “inactive”.
In the case of COCCOC(=O)C1=C(C)Nc2nc(C)nn2C1c1ccccc1 (centres undefined), the Potency is reported as “inactive”.
For O=c1c(-c2ccccc2Cl)c[nH]n1-c1ccccc1, the Potency was “inactive”.
With CC(=O)Nc1ccc(N2C(=O)C3C4CC(=O)C(c5ccccc54)C3C2=O)cc1 (centres undefined) the Potency was “inactive”.
With Cc1ccccc1-n1cc(CNC(=O)CC2C(=O)NCCN2C/C=C/c2ccccc2)cn1 (centres undefined) the Potency was “inactive”.
In the case of CC(C)c1ccc(NC(=O)c2cc(S(=O)(=O)N3CCc4ccccc4C3)ccc2F)cc1, the Potency is reported as “inactive”.
For Cc1nc2cnc(N3CCN(C)CC3)nc2n(CCC#N)c1=O, the Potency was “inactive”.
In the case of CCCCNC(=O)OC1CC2CC1[C@H]1CCCCN1C2=O (some centres undefined), the Potency is reported as “inactive”.
For CCCNC(=O)C1(C)CCN(Cc2csc(-c3ccc(Cl)cc3)n2)C1 (centres undefined), the Potency was 16.4 µM (active).
